A selection: hits, their analogues and other compounds. The true share with any hit is near 14%.
CRE Fsk mod: CRE-bla signaling modulation under forskolin stimulation; Potency, µM (series often up to 38.2 µM), inactives show at the highest dose activity change, negative = inhibition, most hits filed as activators; AID 662; CHO CRE-bla reporter (cAMP response element driving beta-lactamase), forskolin EC10, beta-lactamase ratio; 2.5% of 71,000 active; active = well fitted activation curve with a large enough effect in the signal ratio, with a control signal flat, not every such curve was filed as active; inconclusive = small, poorly fitted or top-dose-only effect, or effect the other way, or a change in a side signal; the % refers to the signal ratio; also: potency is read from the fitted curve at half-maximal effect; % of control where 0% means no effect
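CRE-bla CHO reporter cells treated with compound titration plus EC10 NKH 477 (water-soluble forskolin), incubated 3 h at 37 °C; CCF4 loading 2 h at room temperature, 460/530 nm emission ratio read, AC50 values derived for positive or negative modulators.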
HSD17B inhib: inhibitors of human HSD17B10 dehydrogenase | Q99714 | recombinant HSD17B10, NADH fluorescence kinetic | Potency, µM (highest dose often 57.1 µM), for inactives: at the top dose activity change, negative = inhibition, actives largely listed as inhibitors | 7.6% of 75,000 active;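 also: the protocol describes HADH2 (HSD17B10) and not the HSD17B4 of the title; potency is read from the fitted curve at half-maximal effect; % is scaled to controls: 0 for no effect and ±100 for the full control effect; nearly all actives have a fitted effect of over 70% in size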
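Activity followed as NADH fluorescence increase (ex 360, em 450 nm) every 30 seconds for 4 min, using final 90 uM beta-hydroxybutyryl CoA and 1 mM NAD+. Recombinant His-tagged enzyme, 20 nM, pH 9.0 Tris buffer, 15 min compound preincubation.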
AID923: qHTS Assay for Allosteric/Competitive Inhibitors of Caspase-1: Spectroscopic Profiling in AFC Spectral Region | compound fluorescence, AFC spectral region (405/520 nm) | Potency, µM (highest dose often 57.5 µM), for the others: top-dose fluorescence increase, actives largely listed as activators | 1.1% of 75,000 active | AID 923, 2007; also: potency is read from the fitted curve at half-maximal effect; 0% is about no effect
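Compound autofluorescence profiled at 405 nm ex/520 nm em during kinetic caspase 1 run (50 nM enzyme, 5 uM Ac-WEHD-AFC, HEPES pH 7.5, 10 mM DTT). Titration up to 57 uM; baseline from regression intercept, normalized to AFC standard curve.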
4MU fluor: compounds fluorescent in 4-MU spectral region; compound autofluorescence, 340/450 nm, 4-MU equivalents; hits give high values; max dye-equivalent concentration, M; 11% of 59,000 active; in the data active = max dye-equivalent concentration above about 10 nM; inconclusive = mostly about 1.1 nM to 9.6 nM
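Compounds in 100 mM Tris, pH 8.0, incubated 15 min at room temperature, then fluorescence read at 340 nm excitation/450 nm emission. Signal converted to 4-MU dye-equivalent concentration using an on-plate six-point 4-MU standard curve.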
A350 fluor: A350 region autofluorescence | max dye-equivalent concentration, M | 11% of 59,000 active | Compound autofluorescence, 340/450 nm, Alexa 350 dye-equivalents; hits give high values; in the data active = max dye-equivalent concentration above about 10 nM; inconclusive = mostly about 1.1 nM to 9.6 nM
HADH2 inhib: blocks human hydroxyacyl-CoA dehydrogenase type II; Q99714; recombinant HADH2, NADH fluorescence, beta-hydroxybutyryl-CoA; Potency, µM (series often up to 57.1 µM), for inactives: at the top dose activity change, negative = inhibition, actives largely listed as inhibitors; 3.4% of 73,000 active; AID 886; also: potency is read from the fitted curve at half-maximal effect; % is scaled to controls: 0 for no effect and ±100 for the full control effect; nearly all actives have a fitted effect of over 60% in size
Target sequence (Q99714 whole entry, looked up, one chain of several): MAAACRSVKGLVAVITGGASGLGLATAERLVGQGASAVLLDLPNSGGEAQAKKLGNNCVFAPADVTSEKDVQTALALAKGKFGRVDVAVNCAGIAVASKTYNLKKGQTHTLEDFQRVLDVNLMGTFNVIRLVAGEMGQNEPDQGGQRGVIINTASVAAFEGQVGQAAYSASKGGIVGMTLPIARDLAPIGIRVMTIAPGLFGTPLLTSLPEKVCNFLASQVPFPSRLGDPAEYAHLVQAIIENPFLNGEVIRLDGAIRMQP
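NADH fluorescence (ex 360/em 450 nm) read every 30 s for 4 min; activity taken as last-minus-first time point difference. Enzyme 20 nM, NAD+ 1 mM, beta-hydroxybutyryl-CoA 90 uM, pH 9.0 Tris buffer.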
Starred values were filed as active, the others as inactive; i = inactive; ? = inconclusive; . = no result given; ! = a repeat was not active; [ ] = another dose, or the depositor's remark. Unless noted, calls follow the shape of the dose curve; as a rule, active = well fitted curve in the direction sought with a large enough effect; inconclusive = small, poorly fitted or top-dose-only effect, or another doubt; inactive = no such curve, though single readings can be large; an effect the other way counts as inactive or inconclusive.

SMILES | CRE Fsk mod | HSD17B inhib | AID923 | 4MU fluor | A350 fluor | HADH2 inhib
CC(=O)c1sc(NC(=O)c2ccc(Cn3cc(Br)cn3)o2)nc1C | ? | ? | 2% | ? | ? | -23%
CCCn1c(-c2ccc(F)cc2)nc2c(NCCN3CCCCC3)nc(C)nc21 | 4% | 32µM* | 0% | . | . | 15%
O=C(c1ccco1)N1CCN(C(c2cccs2)c2sc3ncnn3c2O)CC1 (stereo not drawn) | -9% | ? | -5% | . | . | ?
COC(=O)CSc1ncc(C#N)c(N)n1 | -3% | -13% | 4% | 2.3e-08M* | 1.9e-08M* | 1%
CCOCCCNC(=O)C1CCN(S(=O)(=O)N2CCCCC2)CC1 | 5% | 4% | -2% | ? | 1e-08M* | 6%
CC(=O)[C@@H]1[C@H]2[C@H](C(=O)[C@H]3OC[C@@H]2O3)[C@H]2C=Cc3ccccc3N21 | . | 40µM* | 16% | . | . | .
CCCCn1c(=O)[nH]c(=O)c2c1nc(-c1ccncc1)n2CCOC | 1% | ? | 1% | 1.4e-08M* | 1.5e-08M* | -4%
COc1ccccc1NC(=O)c1ccccc1NS(=O)(=O)N1CCCC1 | 7% | -22% | -1% | ? | ? | -2%
COc1ccc(OC)c(S(=O)(=O)n2ccnc2)c1 | -10% | 6% | 2% | . | . | -1%
CCOC(=O)C1CCN(C(=O)c2cccnc2)CC1 | 1% | 2% | 0% | i | i | 16%
CC(=O)Nc1ccc2nc(-c3ccccn3)[nH]c2c1 | 13% | 3.2µM* | 3% | ? | ? | ?
Cn1c(=S)c2[nH]c(SCCN3C(=O)c4ccccc4C3=O)nc2n(C)c1=O | 1%[7.6 µM] | 8%[11.4 µM] | 3%[11.5 µM] | i | i | 3%[11.4 µM]
CCc1ccc(OCC(=O)N(C)C)c(Br)c1 | 4% | 9% | -3% | i | i | -1%
N#Cc1cccc(NC(=O)N2CCCC3(CCN(C(=O)c4cccc(F)c4)CC3)C2)c1 | -16% | 5% | -2% | i | i | 0%
CC(=O)c1ccccc1[N+](=O)[O-] | -10% | -2% | 4% | . | . | 3%
O=C(NCCc1ccccc1)c1ccccc1NS(=O)(=O)N1CCCC1 | 20% | 32µM* | 1% | ? | ? | 10µM*
O=S(=O)(c1ccc2ccccc2c1)N1CCCCC1 | -7% | -7% | -1% | . | . | -1%
CCc1ccc(CNc2ccc(N3CCN(C(C)=O)CC3)cc2)cc1 | 16% | 25µM* | -1% | i | i | 1%
CSc1nnc2c3ccccc3n(Cc3ccccc3)c2n1 | ? | -5% | 0% | ? | ? | 1%
Cc1nc2oc3ccccc3c(=O)c2c(=O)n1Cc1ccccc1 | ? | 5% | -1% | i | i | 6%
Cn1cc(/C=N/n2cnc3sc4c(c3c2=O)CCCC4)c2ccccc21 | -10% | -1% | 1% | 2.5e-08M* | 2.1e-08M* | -12%
CCCC(=O)Nc1cc2c(cc1C(=O)c1ccccc1)OCCO2 | -1% | -8% | -1% | i | i | -11%
CC(=O)Nc1ccc(Nc2nc(C)nc3c2oc2ccccc23)cc1 | ? | ? | 3% | 5.8e-07M* | 8.8e-07M* | 32µM*
CCc1cccc(NC(=O)CS(=O)Cc2nc(-c3ccc(C)cc3)oc2C)c1 (stereo not drawn) | ? | -25% | 0% | . | . | 3%
CC1(C)O[C@@H]2O[C@H]([C@@H]3COC(C)(C)O3)[C@H](N)[C@H]2O1 | 6%[7.6 µM] | 2%[11.4 µM] | -2%[11.5 µM] | i | i | -15%[11.4 µM]
SMILES | CRE Fsk mod | HSD17B inhib | AID923 | 4MU fluor | A350 fluor | HADH2 inhib
Cc1ccc(Cl)cc1 | -10% | 0% | 0% | . | . | -1%
CS(=O)(=O)N(CCc1ccccc1)CC(=O)NCc1ccco1 | -1% | -10% | 0% | i | i | -6%
CCCCn1c(Cc2ccccc2)n[nH]c1=S | -5% | -18% | 2% | i | i | -26%
CCSc1nnc(-c2ccc(OC)cc2)o1 | 2% | 4% | -1% | i | i | -5%
Nc1cccc(S(=O)(=O)O)c1 | -7% | ? | 1% | . | . | -3%
CCOc1ccccc1N(C(=O)c1snc(C(N)=O)c1N)C(C(=O)NC1CCCC1)c1ccco1 (stereo not drawn) | 0% | 10µM* | 6% | 7.4e-08M* | 7.8e-08M* | -6%
C=CCOC(=O)COc1ccc2c(C)c(C)c(=O)oc2c1C | 29% | 166% | -2% | . | . | 60%
COc1cc2c(cc1NC(=O)CN1C(=O)NC3(CCc4ccccc43)C1=O)oc1ccccc12 (stereo not drawn) | -2% | 25µM* | 1% | i | i | ?
Nc1c(C(=O)NCCc2ccccc2)nnn1Cc1ccccc1 | ? | -1% | 1% | i | i | 5%
Cc1ccc(-c2nc(CSCC(=O)N3CCCC3)c(C)o2)cc1 | 17% | ? | -1% | i | i | 0%
COc1cc(C)nc(-n2nc(C)cc2OC)n1 | -4%[17.1 µM] | -3%[25.6 µM] | 0%[25.7 µM] | i | i | 1%[25.6 µM]
O=c1c(-c2ccc(F)c(F)c2)nc2cncnc2n1Cc1ccccc1 | ? | -1% | 4% | i | i | 5%
COc1ccc(-n2c(SCC(=O)Nc3ccc4c(c3)OCO4)nc3ccccc3c2=O)cc1 | -2% | 0% | 0% | 1.6e-06M* | 2.2e-06M* | 10%
COc1ccc(-c2oc3ncn(CCN4CCOCC4)c(=N)c3c2-c2ccc(OC)cc2)cc1 | 0.25µM* | 98% | 1% | 1.7e-08M* | 1.9e-08M* | ?
COc1ccc(OC)c(-c2cc(C(=O)NCc3ccco3)no2)c1 | ? | -15% | -2% | 1.2e-07M* | 2.5e-07M* | 39%
Oc1ccc(Nc2nc(N3CCCC3)c3ccccc3n2)cc1 | ? | ? | 0% | i | i | -19%
Oc1cc(O)c2c(c1)O[C@H](c1ccc(O)c(O)c1)[C@H](O)C2 | -3%[17.1 µM] | 3%[25.6 µM] | -1%[25.7 µM] | 1.3e-08M*! | 1.4e-08M*! | ?
COc1ccc(NC(=O)c2cccc(Cn3cc(Br)cn3)c2)cn1 | ? | -1% | 0% | i | i | 0%
COC(=O)NC(CC(C)=O)c1cccs1 (stereo not drawn) | . | 7%[11.4 µM] | -2%[11.5 µM] | . | . | 3%[11.4 µM]
COc1ccc(CNc2ccnc(-c3c(C)noc3C)n2)c(OC)c1 | ? | -14% | 2% | i | i | 10µM*
COCCN(CC(=O)NCc1ccccc1)C(=O)CCC(=O)Nc1ccccn1 | ? | 25µM* | 0% | 2e-07M* | 2.1e-07M* | -2%
COC(=O)[C@@H](N)Cc1ccc(O)c(O)c1 | 2% | 70% | -2% | i | i | 0.063µM*
COc1ccc(-n2c(SCCC#N)nnc2-c2cc(Cl)ccc2OC)cc1Cl | ? | -14% | -3% | i | i | 8%
CC1CC[C@@]2(C(=O)O)CC[C@]3(C)C(=CCC4[C@@]5(C)CCC(O)C(C)(C)C5CC[C@@]43C)C2C1C (stereo partly drawn) | . | -6% | 0% | . | . | .
